Screening results deposited in PubChem by National Center for Advancing Translational Sciences (NCATS).
The list is not random: actives were taken first. Their share in the collection is about 2.6%.
Cruzain noTriton: inhibitors of Trypanosoma cruzi cruzain without detergent; P25779; purified cruzain, Z-FR-AMC fluorescence, no detergent; Potency, µM, for inactives: max response, negative = inhibition, actives largely listed as inhibitors; 2.3% of 200,000 active; AID 1476;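 note: plate controls were enzyme without inhibitor for no effect and buffer without enzyme for full effect; nearly all actives have a fitted effect of over 40% in size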
Target sequence (P25779 123-467 limits assumed): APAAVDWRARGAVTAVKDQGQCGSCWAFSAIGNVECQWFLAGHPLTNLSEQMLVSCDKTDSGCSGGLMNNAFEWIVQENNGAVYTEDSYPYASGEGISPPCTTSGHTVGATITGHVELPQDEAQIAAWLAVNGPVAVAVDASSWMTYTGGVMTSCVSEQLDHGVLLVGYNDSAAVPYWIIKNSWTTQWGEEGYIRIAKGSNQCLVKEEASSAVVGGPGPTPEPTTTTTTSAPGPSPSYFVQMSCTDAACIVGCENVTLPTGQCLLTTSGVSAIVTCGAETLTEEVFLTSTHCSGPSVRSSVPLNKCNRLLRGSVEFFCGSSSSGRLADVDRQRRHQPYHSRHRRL
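Purified cruzain at 1.5 nM, pre-incubated 15 min with compound at room temperature in 100 mM sodium acetate pH 5.5, 5 mM DTT, 0.00005% Triton X-100. Reaction started with 2 uM Z-FR-AMC; AMC fluorescence increase over 60 s gives rate.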
Cruzain inh Det: blocks cruzain activity in presence of Triton detergent; AID 1478; 0.43% of 200,000 active; Potency, µM, inactives show max response, negative = inhibition, usual class: inhibitors; purified cruzain, Z-FR-AMC fluorescence, 0.01% Triton;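 note: plate controls were neutral wells for no effect and buffer without enzyme for full effect; nearly all actives have a fitted effect of over 40% in size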
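Sodium acetate buffer (100 mM, pH 5.5) containing 5 mM DTT and 0.01% Triton X-100 hosted 1.5 nM cruzain and test compound for 15 min at room temperature. Cleavage of 2 uM Z-FR-AMC was then tracked by fluorescence.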
* hit, by the source's call; ? = inconclusive. Calls come from the whole dose curve; as a rule, active = well fitted curve in the direction sought with a large enough effect; inconclusive = small, poorly fitted or top-dose-only effect, or another doubt; inactive = no such curve, though single readings can be large; an effect the other way counts as inactive or inconclusive. Potency is the fitted concentration of half-maximal effect.

SMILES	Cruzain noTriton	Cruzain inh Det
COc1ccc(OC)c(NC(=O)Cn2cnc3onc(-c4ccc(Cl)cc4)c3c2=O)c1	5.5%	9.9%
O=C(Nc1nc(-c2cc(Cl)sc2Cl)cs1)c1ccc(Br)s1	7.94µM*	-7.1%
O=C(O)c1cc(C(=O)C(=O)c2cc(C(=O)O)c(O)c3ccccc23)c2ccccc2c1O	-9.2%	-13.8%
CCc1ccc(NC(=O)c2ccc(F)c(S(=O)(=O)N3CCc4ccccc4C3)c2)cc1	?	0.6%
CCc1ccccc1Nc1cc(C(=O)NCc2ccc(C)cc2)c2ccccc2n1	?	-8.9%
CN(C)c1ccc(C2C=C(c3ccccc3)Nc3nnnn32)cc1 (configuration not stated)	4.5%	-8.9%
COc1ccc(NC(=O)C2=C(C)Nc3c(C(=O)Nc4ccc(C)cc4)cnn3C2c2cccc(Cl)c2)cc1 (configuration not stated)	15.8µM*	-4.2%
Cc1ccc(N2CCN(C(=O)C3CCC(CNS(=O)(=O)c4ccc(Br)s4)CC3)CC2C)cc1 (configuration not stated)	-24.1%	-3.0%
C[C@@H]1C(c2ccc(F)cc2)=NN(c2ccccc2)[C@H]1C(=O)N1CCOC1=O	-4.2%	-12.3%
COC(=O)c1ccc(C23CC4(C2)[C@H](CN(Cc2ccc(-c5ccccc5)cc2)[C@@H]4c2ccccc2)C3c2ccccc2)cc1 (some centres not stated)	7.94µM*	1.7%
COc1cc2c(cc1NC(=S)Nc1cccc3ccccc13)oc1ccccc12	10µM*	-7.8%
N#CC(Cc1ccc(O)c(O)c1)C(=O)N1CCc2ccccc21 (configuration not stated)	-7.8%	-9.7%
CCOc1ccc(NC(=O)CN2CCN(c3ccc(Cl)cc3)CC2)cc1	12.4%	-3.6%
CC[C@H](C)[C@H](N)C1=N[C@H](C(=O)N[C@@H](CC(C)C)C(=O)N[C@@H](CCC(=O)O)C(=O)N[C@@H](C(=O)N[C@H]2CCCCNC(=O)[C@@H](CC(N)=O)NC(=O)[C@@H](CC(=O)O)NC(=O)[C@@H](Cc3cnc[nH]3)NC(=O)[C@@H](Cc3ccccc3)NC(=O)[C@@H]([C@@H](C)CC)NC(=O)[C@@H](CCCN)NC2=O)[C@@H](C)CC)CS1	?	-13.1%
Cn1c(=O)c2c(nc(-c3ccccc3)n2C)n(Cc2ccccc2)c1=O	20.5%	-2.0%
Cc1cc(C)nc(SCc2ccc(C(=O)N/N=C/c3cccc(O)c3O)cc2)n1	4.0%	-6.2%
COCCOC(=O)c1c(N)n(Cc2ccco2)c2nc3ccccc3nc12	-0.5%	-4.6%
COc1ccc(/C=N/NC(=O)CCn2c3ccccc3c3ccccc32)cc1OC	?	-8.4%
CC1=Nc2cc(C(=O)NC3CCCC3)ccc2Sc2ccc(Cl)cc21	?	-3.0%
CSc1cc(-c2ccccc2)n(Cc2c(Cl)cccc2Cl)c(=O)c1C#N	10µM*	0.2%
CCOC(=O)N1CCc2c(sc3c2C(=O)NC(c2cc(OC)c(OC)c(OC)c2)N3)C1 (configuration not stated)	-4.1%	-8.2%
CCOc1ccc(NC(=O)CCc2c(C)nc3c(c(C)nn3-c3ccccc3)c2C)cc1	-5.7%	-1.6%
Cc1csc(NC(=O)/C=C/c2ccc3c(c2)OCO3)n1	-13.8%	-9.0%
Cc1ccccc1C(=O)Nc1ccc(C(=O)OCc2cc(=O)n3c4c(sc3n2)CCCC4)cc1	-0.8%	1.4%
CC(C)C(C(=O)Nc1nccs1)c1ccccc1 (configuration not stated)	6.6%	0.8%
SMILES	Cruzain noTriton	Cruzain inh Det
Cn1cc(/C=C2/SC(=O)N(c3ccccc3)C2=O)c2ccccc21	?	1.0%
COc1cccc(NC(=O)CN(CCc2ccccc2)S(=O)(=O)c2ccc(Cl)cc2)c1	-6.2%	-3.3%
CCOc1ccc(S(=O)(=O)N2CCN(c3ccc(Cl)c(Cl)c3)CC2)c2ccccc12	9.7%	2.2%
CCc1ccccc1NC(=O)CCC(=O)OCC(=O)c1ccc(-c2ccccc2)cc1	15.8µM*	-2.4%
O=C(CNC(=O)c1ccc(F)cc1)OCc1cc(=O)n2ccsc2n1	-0.2%	-6.6%
Cc1ccc(NC(=O)COC(=O)c2ccccc2Nc2ccccc2)cc1	?	-8.6%
COC(=O)c1ccc(C(NC(=O)OCc2ccccc2)/C(C)=C/[C@@H](C)C(=O)N(C)Cc2cccnc2)cc1 (some centres not stated)	?	-2.2%
Cc1nc2cccnc2n1C1CCN(S(=O)(=O)N(C)C)CC1	8.8%	0.7%
O=C(CNC(=O)c1ccc(Cl)cc1)OCC(=O)c1ccc2c(c1)OCCO2	10µM*	8.91µM*
O=C(/C=C/c1ccco1)NC(=S)Nc1nc(-c2ccc3ccccc3c2)cs1	3.98µM*	2.1%
CCOC(=O)CNC(=O)c1ccc2c(c1)OCCO2	-4.4%	8.3%
C[C@H]1C=C2C=C[C@H](C)[C@H](CC[C@@H]3C[C@@H](O)CC(=O)O3)[C@H]2[C@@H](OC(=O)[C@@H](C)CCO)C1	?	-10.1%
CN(C)C(=O)c1nc2ccccc2s1	-0.3%	-0.9%
O=C(/C=C/c1cccs1)c1ccc(NC(=O)c2cccc(Br)c2)cc1	15.8µM*	0.9%
COc1ccc2[nH]cc(CCNc3ncnc4ccc(-c5cccnc5)cc34)c2c1	-13.8%	-3.7%
COc1ccc(-c2noc(CNC(=O)c3ccc(OC)cc3OC)n2)cc1	4.7%	-10.5%
CSCCC(NS(=O)(=O)c1ccc2c(c1)oc(=O)n2C)C(=O)NCc1ccc(Cl)cc1 (configuration not stated)	8.7%	0.1%
Cc1ccc(NS(=O)(=O)c2cc([N+](=O)[O-])ccc2NNC(=S)Nc2cccc(Cl)c2)c(C)c1	-22.5%	20µM*
Cc1cccc(OCC(=O)NC(C)C(=O)N/N=C/c2c(OCc3ccccc3)ccc3ccccc23)c1 (configuration not stated)	15.8µM*	0.5%
CCN1CCN(C(=O)c2ccc3c(c2)N(Cc2cccc(Cl)c2)C(=O)c2ccccc2S3=O)CC1 (configuration not stated)	-0.5%	-0.5%
O=C(CSc1ncc2c(n1)-c1ccccc1N(Cc1ccc(Cl)cc1)S2(=O)=O)c1ccc(Cl)cc1	20µM*	3.8%
CC1=C(C(=O)O)N2C(=O)[C@@H](NC(=O)[C@@H](N)c3ccc(O)cc3)[C@@H]2SC1	-7.8%	1.7%
N#CCCn1c(=O)c(-c2ccccc2)nc2cnc(N3CCNCC3)nc21	-22.7%	-23.9%
O=C1CC(SCc2nc3ccccc3[nH]2)C(=O)N1c1cccc(Cl)c1 (configuration not stated)	15.8µM*	-12.1%
O=C(Nc1nc2cc(Cl)ccc2s1)C1CCCN(S(=O)(=O)c2cccc3cccnc23)C1 (configuration not stated)	25.1µM*	-8.2%
SMILES	Cruzain noTriton	Cruzain inh Det
CCCCCC(=O)NCC(C)NC(=O)CCCCC (configuration not stated)	13.0%	-0.9%
CCOc1cc(-c2ccc(N)c(OCC)c2)ccc1N	25.1µM*	-7.8%
CN(C)S(=O)(=O)c1ccc(C(=O)Nc2ccc(-n3nncc3-c3ccccc3)cc2)cc1	-15.9%	-0.3%
CCOc1ccc2nc(N3CCCC(C(=O)NCCc4ccc(OCC)c(OCC)c4)C3)sc2c1 (configuration not stated)	21.9%	-2.9%
O=C(Nc1ccc2nc(-c3ccco3)c(-c3ccco3)nc2c1)N1CCN(c2ccccn2)CC1	2.51µM*	14.1µM*
COc1ccc(OC)c(C(=O)CN2CCN(S(=O)(=O)c3ccc(Br)cc3)CC2)c1	25.1µM*	1.9%
COc1ccccc1CN1CC[C@@]2(CCCN(C(=O)c3cnccn3)C2)C1	-5.1%	2.3%
O=C(Nc1ccc(O)c(-c2nc3ccccc3o2)c1)C1(c2ccc(Br)cc2)CCCC1	5.01µM*	0.3%
